Bioassay records: PubChem BioAssay, Bradner/Qi Labs at DFCI
CBX7 AlphaScr = CBX7 chromodomain binding inhibitors, primary screen, biochemical, AlphaScreen | Chromobox protein homolog 7 (Homo sapiens), O95931 | AlphaScreen His6-CBX7 / biotin-H3K27me3 peptide binding; stronger effect = lower value | normalised signal (fraction of DMSO) (no concentration beside the values) | 1.1% of 66,000 active; in the data active means normalised signal below about 0.5
Target sequence (O95931 whole entry, looked up): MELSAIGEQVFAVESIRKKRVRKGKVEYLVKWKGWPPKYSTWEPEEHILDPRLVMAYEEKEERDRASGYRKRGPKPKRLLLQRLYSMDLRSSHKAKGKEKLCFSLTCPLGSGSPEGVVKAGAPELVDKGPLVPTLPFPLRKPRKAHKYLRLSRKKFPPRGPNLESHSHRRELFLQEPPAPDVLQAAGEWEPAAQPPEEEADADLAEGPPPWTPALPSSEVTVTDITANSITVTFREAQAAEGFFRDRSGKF
Numbers without * were called inactive; ! = a repeat was not active. Shown is part of a subset that was picked to be rich in hits.

SMILES	CBX7 AlphaScr
CCOc1cc([N+](=O)[O-])cc2c1C(=O)Nc1ccccc1O2	0.88
c1ccc(C(c2ccccc2)c2nc(-c3cccnc3)no2)cc1	0.32*
Cc1ccc(CNC(=O)CN2C(=O)COc3ccc(Cl)cc32)cc1	1.4
COc1ccc(-c2nc(-c3ccccc3)c(-c3ccc(F)cc3)[nH]2)cc1OC	0.38*
CCCCNS(=O)(=O)c1ccc2c(c1)CCN2C(=O)C1CCC1	0.98
CCOc1ccc(-n2cnnn2)cc1S(=O)(=O)NC1CCCCC1	1
CCOc1ccc(N2C(=O)c3cccnc3C2Nc2ccc(Br)c(C)c2)cc1 (centres undefined)	0.16*
Cc1ccc(-c2nc3ncccn3c2Nc2c(C)cccc2C)cc1	0.9
COc1ccc(NC2c3ccccc3C(=O)N2Cc2ccccc2)cc1Cl (centres undefined)	0.99
Cc1nnc(NC(=O)c2ccc(S(=O)(=O)N3CC(C)CC(C)C3)cc2)o1 (centres undefined)	0.39*
COCCn1c(SCC(=O)N2CCN(c3ccccc3)CC2)nnc1-c1c[nH]c2ccccc12	0.99
CCN1CCN(c2oc(COc3ccccc3)nc2C#N)CC1	0.95
CC(=O)Nc1ccc(NC(=O)CSc2nc3ccccc3s2)cc1	1
COc1ccc(-c2csc(NC(=O)c3ccccc3)n2)cc1	1
COc1ccc(-c2nc3cc(C)ccn3c2NC(=O)c2ccc(F)cc2)cc1OC	0.92
Cn1cc(CC(=O)NCCCN2CCCC2)c2ccccc21	0.96
Cc1nc(N2CCN(c3ccccc3)CC2)c2c3c(sc2n1)CCCC3	0.87
CSCC[C@@H](C(=O)Nc1cccc(F)c1)N1Cc2ccccc2C1=O	0.49*
COc1ccc(-c2c(C)nn3c(NCc4ccc(F)cc4)cc(C)nc23)cc1OC	0.89
CC1CCN(c2nc(-c3ccccc3O)nc3ccccc23)CC1	1
CC1CCC(NC(=O)c2ccc3c(c2)N(Cc2c(F)cccc2Cl)C(=O)CS3)CC1 (centres undefined)	0.99
CCCN(CCC)S(=O)(=O)c1ccc(C(=O)Nc2nc(-c3ccncc3)cs2)cc1	0.97
COC(=O)c1cccc(CNCCc2c(C)[nH]c3ccc(OC)cc23)c1	0.7
Cc1ccc2nsnc2c1NC(=O)c1cc(Br)ccc1Cl	1
CCCCn1cnc2cc(NCc3ccc(Br)cc3)ccc21	0.25*
SMILES	CBX7 AlphaScr
CCCCN(CCCC)S(=O)(=O)c1ccc(C(=O)Nc2nnc(-c3cccs3)o2)cc1	0.81
Cc1cc(C)n2c(Nc3ccccc3C)c(-c3ccccn3)nc2n1	1.1
COc1ccc(-c2cc(C(=O)Nc3cc(C(F)(F)F)ccc3Cl)no2)cc1OC	1.3
Cc1cccc2nc(-c3ccsc3)c(Nc3ccc(C(C)C)cc3)n12	0.81
COc1ccc(S(=O)(=O)N(C)CCc2ccccn2)cc1	0.94
Cc1cccc(C(=O)Nc2c(C(=O)N3CCCCCC3)cnn2-c2ccccc2)c1	1
COc1ccc(S(=O)(=O)Nc2ccccc2Cl)c2cccnc12	1.1
COC(=O)c1c[nH]n2c(NC3CCCCC3)c(-c3cccc(C)c3)nc12	0.51
CC1CC(C)CN(S(=O)(=O)c2ccc(C(=O)Nc3nc(-c4ccncc4)cs3)cc2)C1 (centres undefined)	1
CC(=O)Nc1ccc(C(=O)CSc2n[nH]c(-c3ccncc3)n2)cc1	0.66
COc1ccc(-n2c(Cc3cc(=O)[nH]c(=O)[nH]3)nnc2SCc2ccc(F)cc2)cc1	0.96
Cc1ccc(CN2C(=O)CSc3ccc(C(=O)NCc4ccccc4Cl)cc32)cc1	1
CC(C)OCCCNC(=O)Cn1nc(Cc2cccnc2)c2ccccc2c1=O	1
COc1ccccc1NC(=O)c1cc2c(s1)-c1ccccc1OC2	1.6
Cc1ccc(-c2csc(NC(=O)c3ccc(S(=O)(=O)N4CCCCC4)cc3)n2)cc1C	0.99
CCn1cnc2cc(NCc3ccc(OC)c(OC)c3)ccc21	0.95
O=C(CN1CCCCCC1)Nc1c2c(nc3c1CCC3)CCCC2	0.074*
COc1ccc(S(=O)(=O)N2CC=C(C(=O)NCCc3ccc(Cl)cc3)CC2)cc1	1
CCOC(=O)c1cnc2ccc(OCC)cc2c1N1CCN(Cc2ccccc2)CC1	0.5*
Cc1ccc(S(=O)(=O)c2cn(CC(=O)Nc3ccc(Cl)cc3)c3ccccc3c2=O)cc1	1.1
Cc1cc(OCC(O)CN2CCC(C)CC2)ccc1Cl (centres undefined)	1.1
c1ccc2c(-c3nc(-c4ccncc4)no3)cc(-c3ccncc3)nc2c1	1.1
Cc1ccc(OCCCn2cnc3cc(C)c(C)cc32)cc1	0.96
COc1ccc(C(=O)N2CC(=O)Nc3ccc(C)cc3C2c2ccc(F)cc2)cc1 (centres undefined)	0.74
Cc1ccc(Cn2nc(C)c(NC(=O)c3cc(-c4cccc(Cl)c4)on3)c2C)cc1	0.94
SMILES	CBX7 AlphaScr
Cc1ccccc1Nc1c(-c2cccnc2)nc2cccc(C)n12	0.92
COc1ccc(C(=O)c2oc3ccccc3c2NC(=O)c2ccccc2F)cc1	1.1
CCc1ccc(-c2csc(Nc3cc(OC)c(Cl)cc3OC)n2)cc1	0.66
COc1ccc(Cl)cc1NC(=O)c1c(NCc2ccc(OC)c(OC)c2)sc2c1CCC2	0.9
OC(CN1CCCCC1)Cn1c2ccccc2c2ccccc21 (centres undefined)	0.86
COCCN(CCOC)S(=O)(=O)c1ccc(C(=O)Nc2nnc(C)o2)cc1	0.0057*
COc1ccc(OC)c(C2CC(c3cccc(Br)c3)Nc3ncnn32)c1 (centres undefined)	0.99
Cn1c(CNc2ccccc2O)nc2ccccc21	0.46*
Cc1ccc(-c2n[nH]c(=O)c3ccccc23)cc1S(=O)(=O)N1CCN(Cc2ccccc2)CC1	1.1
Cc1ccc2[nH]c3c(c2c1)CCCC3NCc1ccc(F)cc1 (centres undefined)	0.43*
COc1cc(C2CC(=O)NC3=C2C(=O)CC(C)(C)C3)ccc1OCc1ccccc1 (centres undefined)	0.88
O=C(O)c1c[nH]c2ccc(S(=O)(=O)NCCCN3CCCC3=O)cc2c1=O	0.5*
Cc1ccc(Cn2c(=N)n(CC(O)c3ccc(Cl)c(Cl)c3)c3ccccc32)cc1 (centres undefined)	0.78
CCN(CC)CCCNC(=O)CN1C(=O)CSc2ccc(S(=O)(=O)N3CCCCC3)cc21	1
COc1ccccc1NCC(O)Cn1c2ccc(Br)cc2c2cc(Br)ccc21 (centres undefined)	0.53
O=C(CSc1nnc(CNC(=O)c2ccccc2F)o1)NCc1ccc(F)cc1	1
COc1ccc(-c2cc3c(n2-c2ccccc2)CC(C)(C)CC3=O)cc1	0.79
O=C(O)c1c2c(nc3ccc(S(=O)(=O)N4CCC(C(=O)N5CCCCC5)CC4)cc13)CCCCC2	1
Cc1ccccc1Nc1c(-c2ccsc2)nc2ccc(Cl)cn12	1
CCOC(=O)c1cnc2c(C)cc(Cl)cc2c1Nc1cccc(C(=O)O)c1	0.76
Cc1sc2ncn(CC(=O)NCC(=O)NC3CCCCCC3)c(=O)c2c1C	0.95
O=S(=O)(c1ccccc1)N1CCN(c2ccc3nnc(-c4ccccc4)n3n2)CC1	0.1*
CCOc1cc2c(cc1OC)C(c1ccc(Cl)cc1)NCC2 (centres undefined)	0.98
Cc1cccc2nc(-c3ccccn3)c(Nc3ccc(C(C)C)cc3)n12	0.11*
CCCCNC(=O)c1cc(-c2ccc(OC)cc2)nc2ccc(C(C)C)cc12	1
Cc1cccc(OCc2nc(C#N)c(NCCc3ccccc3)o2)c1	0.67
COc1ccc(-c2csc(Nc3ccc(Oc4ccccc4)cc3)n2)cc1Br	0.42*!
